Source: ChEMBL document CHEMBL5308504, “Tm Shift (DSF) assay results for EUbOPEN Chemogenomics Library” (2023)
Where “and” joins values, the source holds several entries; their conditions need not be identical. Identical values can stand only once.

Assays:
[1] = target: Bromodomain-containing protein 4 (Homo sapiens) (UniProt O60885); details: Compound concentration 20.0 uM, Protein concentration 2.0 uM, Result type QC Liability
[2] = target: T1, Transcription intermediary factor 1-alpha (Homo sapiens) (UniProt O15164); details: Compound concentration 20.0 uM, Protein concentration 2.0 uM, Result type QC Liability
T1 sequence (whole entry): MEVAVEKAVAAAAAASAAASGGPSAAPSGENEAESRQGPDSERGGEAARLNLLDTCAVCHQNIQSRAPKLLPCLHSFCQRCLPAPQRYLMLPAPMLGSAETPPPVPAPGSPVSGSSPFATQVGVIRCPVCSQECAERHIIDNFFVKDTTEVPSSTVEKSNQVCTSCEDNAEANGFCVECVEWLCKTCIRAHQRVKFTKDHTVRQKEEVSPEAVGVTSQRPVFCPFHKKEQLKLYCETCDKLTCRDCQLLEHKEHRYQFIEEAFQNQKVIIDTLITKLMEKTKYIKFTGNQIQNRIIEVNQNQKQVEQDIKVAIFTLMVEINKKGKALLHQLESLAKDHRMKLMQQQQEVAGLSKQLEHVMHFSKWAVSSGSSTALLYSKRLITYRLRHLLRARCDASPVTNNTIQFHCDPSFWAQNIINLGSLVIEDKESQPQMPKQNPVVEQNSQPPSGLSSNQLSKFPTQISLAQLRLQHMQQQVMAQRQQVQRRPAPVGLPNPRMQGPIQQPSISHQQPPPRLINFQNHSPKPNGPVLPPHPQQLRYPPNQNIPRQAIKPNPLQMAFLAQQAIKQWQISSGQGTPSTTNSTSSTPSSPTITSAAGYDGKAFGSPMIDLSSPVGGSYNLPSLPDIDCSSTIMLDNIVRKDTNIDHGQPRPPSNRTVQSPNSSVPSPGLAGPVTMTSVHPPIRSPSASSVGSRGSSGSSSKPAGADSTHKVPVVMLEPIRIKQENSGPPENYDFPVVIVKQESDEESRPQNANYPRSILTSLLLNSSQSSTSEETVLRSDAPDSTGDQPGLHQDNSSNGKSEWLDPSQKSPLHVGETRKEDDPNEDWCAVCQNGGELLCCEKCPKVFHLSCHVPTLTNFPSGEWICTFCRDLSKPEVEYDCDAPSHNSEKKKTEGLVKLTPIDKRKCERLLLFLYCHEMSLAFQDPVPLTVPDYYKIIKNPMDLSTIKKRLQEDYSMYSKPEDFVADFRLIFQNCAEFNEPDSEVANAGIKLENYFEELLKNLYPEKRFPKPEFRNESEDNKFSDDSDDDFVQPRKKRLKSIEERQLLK

SMILES	ΔTm [1]	ΔTm [2]
COc1ccc(-c2csc(NC(=O)[C@H]3CCCCN3S(=O)(=O)c3ccc(C)cc3)n2)cc1	3.35 °C	-0.04 °C
CCCCCCCN(CCc1ccc(SC(C)(C)C(=O)O)cc1)C(=O)Nc1ccc(F)cc1F	-1.9 °C	-3.36 °C
COc1cc(-c2cn[nH]c2)ccc1C(=O)Nc1ccc2c(c1)CCNCC2	-1.67 °C	-2.57 °C
Cc1cc(CN(CC(=O)Nc2ccc(Cl)cc2Cl)C2CCCCC2)ccc1OCC(=O)O	-1.17 °C	-0.29 °C
O=C(CCSCc1ccco1)NNC(=O)N1Cc2ccccc2Oc2ccc(Cl)cc21	-3.5 °C	-1.32 °C
CC1(C)C[C@@H]1C(=O)N/C(=C\CCCCSC[C@H](N)C(=O)O)C(=O)O	-2.05 °C	-0.56 °C
Cn1cnc(Cn2ccc3ccc(CNCc4[nH]c5ccccc5c4[C@@H]4NC(=O)c5ccc(O)cc54)cc32)c1	-1.28 °C	0.32 °C
CCN(C(=O)c1cc(F)ccc1Oc1cncnc1N1CC2(CCN(C[C@H]3CC[C@H](NS(=O)(=O)CC)CC3)CC2)C1)C(C)C	-1.64 °C	-1.14 °C
Cc1cn([C@H](C)CC#N)c(=O)c2cc(Cn3nc(C(F)F)cc3Cl)nn12	-1.08 °C	-1.23 °C
Cc1cc(OC2CCS(=O)(=O)CC2)cc(C)c1-c1cccc(COc2ccc(C(=O)O)c(F)c2)c1	-3.26 °C	-2.6 °C
CC(=O)c1c(C)c2cnc(Nc3ccc(N4CCNCC4)cn3)nc2n(C2CCCC2)c1=O	-1.52 °C and 0.07 °C	-1.97 °C and -2.09 °C
CN(C(=O)c1cnn2cccnc12)c1cc2c(cc1N1CCOCC1)C(=O)N(C[C@@H](F)C(C)(C)O)C2	0.93 °C	-2.51 °C
Fc1ccc(-c2c3cccc(C(F)(F)F)c3nn2Cc2ccc(F)cc2Cl)cc1	-3.53 °C	-1.16 °C
